RORg inh: ROR gamma (mouse) transcription inhibition. P51450. Drosophila S2 Gal4-RORgamma UAS-luciferase reporter, 20 h. Potency, µM (titrated, usually from 53.6 µM), usual class: inhibitors. 5.4% of 310,000 active; also: nearly all actives have a fitted effect of over 60% in size
Target sequence (P51450 whole entry, looked up, the tested form may be a part): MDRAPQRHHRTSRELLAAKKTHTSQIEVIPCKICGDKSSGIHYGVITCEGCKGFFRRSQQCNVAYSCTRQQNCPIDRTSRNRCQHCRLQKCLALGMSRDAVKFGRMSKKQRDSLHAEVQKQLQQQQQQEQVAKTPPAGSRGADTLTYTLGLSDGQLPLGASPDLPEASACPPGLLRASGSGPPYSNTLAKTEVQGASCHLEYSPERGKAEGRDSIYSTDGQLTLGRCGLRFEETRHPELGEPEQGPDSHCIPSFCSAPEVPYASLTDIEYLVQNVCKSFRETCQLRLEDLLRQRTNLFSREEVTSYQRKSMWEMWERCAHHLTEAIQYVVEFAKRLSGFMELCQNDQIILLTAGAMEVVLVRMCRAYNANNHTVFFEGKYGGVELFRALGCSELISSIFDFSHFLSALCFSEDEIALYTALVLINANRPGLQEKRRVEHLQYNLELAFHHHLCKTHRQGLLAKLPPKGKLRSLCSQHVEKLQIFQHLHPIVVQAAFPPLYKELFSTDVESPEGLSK
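Luciferase reporter read in Schneider cells carrying Gal4-RORγ (mouse) and UAS-Photinus luciferase; cells given compound 1 h before 700 uM copper sulfate induction, then incubated 20 h at ambient temperature.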
SW480 rereplic: inducers of DNA re-replication in SW480 colon cancer cells; SW480 DNA re-replication, Hoechst DNA content imaging, 48 h; Potency, µM (highest dose often 46.1 µM), usual class: activators; 1.8% of 340,000 active; AID 624297; also: nearly all actives have a fitted effect of over 55% in size
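First, 250 cells per well were seeded. Next, compound or vehicle (23 nL) was pinned in, plates sat 48 hr at 37 C. Finally Hoechst was added for 40 min before fluorescence scanning.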
MCF10A rerep: DNA re-replication induction in MCF 10a cells; AID 624296; Potency, µM (titrated, usually from 46.1 µM), most hits filed as activators; 2.9% of 350,000 active; MCF 10A DNA re-replication, Hoechst nuclear intensity, 48 h; also: nearly all actives have a fitted effect of over 50% in size
VP16 counter: Gal4-VP16 reporter inhibition counter-screen; Drosophila S2 Gal4-VP16 UAS-luciferase, luminescence, 20 h; Potency, µM (highest dose often 53.6 µM), usual class: inhibitors; 3.5% of 310,000 active; AID 2546;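 also: Gal4-VP16 expression switched on by copper sulfate through the metallothionein promoter; nearly all actives have a fitted effect of over 50% in size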
KB-V1 MDR tox: kills drug-selected multidrug resistant KB-V1 cells; KB-V1 MDR cells viability, CellTiter-Glo, 72 h; Potency, µM (titrated, usually from 46.1 µM), most hits filed as cytotoxic; 3.4% of 400,000 active; also: nearly all actives have a fitted effect of over 60% in size
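Potencies derive from concentration-effect curves fitted to normalized luminescence (CellTiter-Glo) of KB-V1 cells treated for 72 h at 37 degrees C in phenol-red-free DMEM containing 10% FBS.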
KB-3-1 cytotox: kills parental KB-3-1 adenocarcinoma cells. KB-3-1 viability, CellTiter-Glo ATP luminescence, 72 h. Potency, µM (series often up to 46.1 µM), most hits filed as cytotoxic. 1.4% of 400,000 active. AID 1347075; also: nearly all actives have a fitted effect of over 60% in size
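Here the drug-naive KB-3-1 line serves as comparator for MDR sub-line selectivity; cells received compound titrations, 72 h at 37 °C, then CellTiter-Glo readout.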
Numbers stand for hits; [ ] = another dose, or the depositor's remark. Most compounds without a hit are left out; they make up all but 10% or so of the library. Calls follow the shape of the dose curve; as a rule, active = well fitted curve in the direction sought with a large enough effect; inconclusive = small, poorly fitted or top-dose-only effect, or another doubt; inactive = no such curve, though single readings can be large; an effect the other way counts as inactive or inconclusive.

For CC(=O)Nc1ccc(S(=O)(=O)NC2=C(N3CCN(C)CC3)C(=O)c3ccccc3C2=O)cc1 the results were RORg inh 13µM, SW480 rereplic inconclusive, MCF10A rerep inactive, VP16 counter inactive, KB-V1 MDR tox inactive and KB-3-1 cytotox inactive.
For COc1cc(NC(=O)c2nc(-c3ccncc3)no2)cc(OC)c1OC the results were KB-V1 MDR tox inactive and KB-3-1 cytotox inactive.
Nc1ccc(Br)c2c1C(=O)c1ccccc1C2=O was read as RORg inh inconclusive, SW480 rereplic inactive, MCF10A rerep inactive, VP16 counter inactive, KB-V1 MDR tox inactive and KB-3-1 cytotox inactive.
O=C(CSc1nc(CCC2CCCC2)nc2ccccc12)NCc1ccc2c(c1)OCO2 was read as RORg inh 16µM, SW480 rereplic inactive, MCF10A rerep 10µM, VP16 counter inconclusive, KB-V1 MDR tox inconclusive and KB-3-1 cytotox inactive.
Cc1nc(N2CCCCC2)c2c(-c3cccs3)csc2n1 was read as RORg inh inactive, SW480 rereplic inactive, MCF10A rerep 21µM, VP16 counter inactive[10 µM], KB-V1 MDR tox inactive and KB-3-1 cytotox inactive.
`COc1ccc(CNC(=O)CCc2c(C)c3ccc(OC)c(C)c3oc2=O)cc1OC` gave KB-V1 MDR tox inactive and KB-3-1 cytotox inactive.
Screening N#CCCCSc1ncccc1-c1nc2ccccc2[nH]1 returned RORg inh inactive, SW480 rereplic inactive, MCF10A rerep inactive, VP16 counter inactive, KB-V1 MDR tox 13µM and KB-3-1 cytotox inactive.
Screening COc1ccc(N(C)S(=O)(=O)c2cccc(C(=O)Nc3nnc(C)s3)c2)cc1 returned SW480 rereplic inactive, MCF10A rerep inconclusive, KB-V1 MDR tox inactive and KB-3-1 cytotox inactive.
For CN(Cc1ccccc1)C(=O)C1CCN(S(=O)(=O)c2ccc(-n3cnnn3)cc2)CC1 the results were RORg inh inactive, SW480 rereplic inactive, MCF10A rerep inactive, VP16 counter inactive, KB-V1 MDR tox inactive and KB-3-1 cytotox inactive.
Cc1cccc(OCCNC(=O)CCNS(=O)(=O)c2ccc3ccccc3c2)c1 was read as SW480 rereplic inactive, MCF10A rerep inactive, KB-V1 MDR tox 18µM and KB-3-1 cytotox inactive.
For COc1cc2c(cc1OC)C(c1cccc(C)c1)CC(=O)N2 (stereo not given) the results were RORg inh inactive, SW480 rereplic 4.11µM, MCF10A rerep inactive, VP16 counter inactive, KB-V1 MDR tox inactive and KB-3-1 cytotox inactive.
For Cc1ccc(NC(=O)C2CCCN(S(=O)(=O)c3c(C)n[nH]c3C)C2)c(C)c1 (stereo not given) the results were KB-V1 MDR tox inactive and KB-3-1 cytotox inactive.
Screening CSCCC1NC2(C(=O)Nc3c(Cl)cccc32)[C@@H]2C(=O)N(C3CCCC3)C(=O)[C@H]12 (stereo not given in full) returned RORg inh inactive, SW480 rereplic inactive, MCF10A rerep inactive, VP16 counter inactive, KB-V1 MDR tox inactive and KB-3-1 cytotox inactive.
O=C(Nc1nccs1)c1ccc(Cl)c(S(=O)(=O)N2CCOCC2)c1 was read as RORg inh 16µM, SW480 rereplic inactive[9.22 µM], MCF10A rerep inactive, VP16 counter inconclusive, KB-V1 MDR tox inactive and KB-3-1 cytotox inactive.
Cc1cccc(-n2c(=O)c3ccccc3n(Cc3ccc(F)cc3)c2=O)c1 was read as KB-V1 MDR tox inactive and KB-3-1 cytotox inactive.
For Cc1nc2c(-c3ccc(Cl)cc3)cnn2c2c1CCC2 the results were RORg inh inactive, SW480 rereplic inactive, MCF10A rerep 21µM, VP16 counter inactive, KB-V1 MDR tox inactive and KB-3-1 cytotox inactive.
COc1ccc(Cc2nnc(N/N=C/c3ccc(O)cc3)[nH]c2=O)cc1OC was read as RORg inh 2.24µM, SW480 rereplic inconclusive, MCF10A rerep 8.2µM, VP16 counter 3.98µM, KB-V1 MDR tox inconclusive and KB-3-1 cytotox 0.581µM.
Screening CCCOc1ccc(-c2nc(C#N)c(N3CCc4ccccc4C3)o2)cc1 returned RORg inh inactive, SW480 rereplic inactive, MCF10A rerep inactive, VP16 counter inactive, KB-V1 MDR tox 16µM and KB-3-1 cytotox inactive.
For COc1ccc(-c2nnc(SCC(=O)Nc3cc(OC)ccc3OC)nc2-c2ccc(OC)cc2)cc1 the results were KB-V1 MDR tox inactive and KB-3-1 cytotox inactive.
`CC(C)(C)n1nnnc1C(c1cccc(C(F)(F)F)c1)N1CCC(O)CC1` (stereo not given) gave RORg inh inactive, SW480 rereplic inactive, MCF10A rerep inactive, VP16 counter inactive, KB-V1 MDR tox inactive and KB-3-1 cytotox 0.0046µM.
For CN=C1S/C(=C\c2ccc(N3CCCC3)c(F)c2)C(=O)N1C the results were RORg inh inactive, SW480 rereplic 13µM, MCF10A rerep 23µM, VP16 counter inactive, KB-V1 MDR tox inconclusive and KB-3-1 cytotox inactive.
`CC(=O)Nc1ccc(S(=O)(=O)NC2CC(=O)N(c3ccc(C)c(C)c3)C2)cc1` (stereo not given) gave SW480 rereplic inactive, MCF10A rerep inactive, KB-V1 MDR tox inactive and KB-3-1 cytotox inactive.
For CCN(CC)S(=O)(=O)c1ccc(C(=O)NC(=S)N2CCCCC2C)cc1 (stereo not given) the results were KB-V1 MDR tox inactive and KB-3-1 cytotox inactive.
Screening O=C(Nc1ccccc1)Nc1ccc(Br)cc1F returned RORg inh inconclusive, SW480 rereplic inactive, MCF10A rerep inactive, VP16 counter inconclusive, KB-V1 MDR tox inactive and KB-3-1 cytotox inactive.
`COc1ccc(NC(=S)N(CCc2c(C)[nH]c3ccc(C)cc23)Cc2cccnc2)cc1` gave RORg inh inconclusive, SW480 rereplic inactive, MCF10A rerep inactive, VP16 counter inactive, KB-V1 MDR tox inactive and KB-3-1 cytotox inactive.
Screening COC(=O)C1=C(C)N(Cc2ccccc2)C(=S)N[C@H]1c1ccccc1 returned RORg inh 3.2µM, SW480 rereplic inconclusive, MCF10A rerep inactive, VP16 counter 16µM, KB-V1 MDR tox inactive and KB-3-1 cytotox inactive.
Screening O=C(Cc1ccc(N2CCNC2=O)cc1)N1CCCC(Nc2ccc(F)c(F)c2)C1 (stereo not given) returned RORg inh inactive, SW480 rereplic 5.8µM, MCF10A rerep inconclusive, VP16 counter inactive, KB-V1 MDR tox inactive and KB-3-1 cytotox 7.3µM.
Screening CCCC(C(=O)Nc1ccc(S(=O)(=O)N2CCOCC2)cc1)c1ccccc1 (stereo not given) returned SW480 rereplic 0.23µM, MCF10A rerep inconclusive, KB-V1 MDR tox inactive and KB-3-1 cytotox inactive.
`Cc1cccc(CSc2ncc(Cl)c(C(=O)Nc3sc4c(c3C(N)=O)CCCC4)n2)c1` gave KB-V1 MDR tox inactive and KB-3-1 cytotox inactive.
